Screening results: PubChem, National Center for Advancing Translational Sciences (NCATS)
HT1080 IDH1KD tx: toxicity to HT-1080 IDH1 knockdown cells (counter line) | Potency, µM (titrated, usually from 46.1 µM), for the others: at the top dose activity, negative = toxicity, usual class: cytotoxic | HT-1080 IDH1 knockdown viability, ATP luminescence, 48 h | 360,000 compounds, 2% hits;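 note: potency is the fitted concentration of half-maximal effect; 0% = DMSO wells and -100% = cell-free medium wells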
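% activity derives from luminescence (CellTiter-Glo), normalised to DMSO and no-cell wells. HT-1080-IDH1KD cells, 750/well, had 48 h compound exposure at 37 °C.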
TDP1 cell CPT: growth inhibition of DT40 Tdp1-/-;hTDP1 cells with camptothecin (screen for TDP1 inhibitors). AID 686979. chicken DT40 Tdp1-/-;hTDP1 cells + 20 nM CPT, ATP luminescence, 48 h. Potency, µM (titrated, usually from 46.2 µM), without a hit: at the top dose activity change, negative = growth inhibition, actives largely listed as inhibitors. 420,000 compounds, 12% hits; note: potency is the fitted concentration of half-maximal effect; nearly all actives have a fitted effect of over 55% in size
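Chicken DT40 Tdp1-/- cells stably complemented with human TDP1 were seeded at 400 cells/well in medium containing 20 nM camptothecin, exposed to pin-transferred compounds, and grown at 37 °C for at least 48 hr. Viability was read as ATP luminescence.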
HT1080NT lethal: kills 2HG-producing HT-1080-NT fibrosarcoma cells; HT-1080-NT fibrosarcoma viability, CellTiter-Glo ATP luminescence, 48 h; Potency, µM (top dose mostly 46.1 µM), for the others: top-dose activity, negative = less viability, hits mostly cytotoxic; 360,000 compounds, 1.6% hits;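 note: NT is the 2HG producing partner of a matched IDH1 knockdown line; potency is the fitted concentration of half-maximal effect; 0% = DMSO-treated cells and -100% = media-only wells without cells; nearly all actives have a fitted effect of over 55% in size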
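Luminescent CellTiter-Glo readout after 48 hours of compound exposure at 37 degrees C defined viability of HT-1080-NT cells. Activity was normalized to DMSO wells and cell-free media wells; concentration-response curves were fitted and assigned curve classes.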
DT40 TDP1 no CPT: qHTS for Inhibitors of human tyrosyl-DNA phosphodiesterase 1 (TDP1): qHTS in cells in absence of CPT; DT40 Tdp1-/- hTDP1 cells, no CPT, ATP luminescence, 48 h; Potency, µM (top dose mostly 46.2 µM), without a hit: at the top dose activity change, negative = growth inhibition, usual class: inhibitors; 420,000 compounds, 15% hits; AID 686978, 2013; note: potency is the fitted concentration of half-maximal effect; nearly all actives have a fitted effect of over 55% in size
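Growth kinetics read by CellTiter-Glo luminescence after ≥48 hr at 37 °C. Cells: DT40 Tdp1-/- stably carrying human TDP1, 400 per well, compound exposure in the absence of CPT (DMSO vehicle).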
IL1B secr inh: inhibitors of inflammasome signaling (IL-1 beta secretion); 360,000 compounds, 4.7% hits; THP-1 LPS/ATP IL-1B secretion, AlphaLISA, 16 h; hits give low values; activity change, % at 57.5 µM; in the data active = activity change below about -50%; inconclusive = mostly about -30% to -49%
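THP-1 cells pretreated 1 hr with compounds (up to 57.5 uM final), then stimulated with LPS (250 ng/mL final) plus ATP (1.25 mM final); secreted IL-1B measured by AlphaLISA after 16 hr, decreased signal indicating inhibition.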
uPA surface inh: inhibitors of cell surface uPA generation | Potency, µM (series often up to 38.3 µM), inactives show at the top dose activity change, negative = inhibition, usual class: inhibitors | AID 540303 | cell surface uPA generation assay, qHTS | 330,000 compounds, 0.31% hits; active = well fitted inhibition curve with a large enough effect; inconclusive = small, poorly fitted or top-dose-only effect; inactive = no such curve, though single readings can be large or run the other way; tested in mouse RAW 264.7 cells; note: potency is the fitted concentration of half-maximal effect; nearly all actives have a fitted effect of over 55% in size
Starred values were filed as active, the others as inactive; i = inactive; ? = inconclusive; / = no result given. The list is not random: actives were taken first. Their share in the collection is about 19%. Unless noted, calls come from the whole dose curve; as a rule, active = well fitted curve in the direction sought with a large enough effect; inconclusive = small, poorly fitted or top-dose-only effect, or another doubt; inactive = no such curve, though single readings can be large; an effect the other way counts as inactive or inconclusive. Unless noted, % is set by controls: 0 for no effect and ±100 for the full control effect.

SMILES | HT1080 IDH1KD tx | TDP1 cell CPT | HT1080NT lethal | DT40 TDP1 no CPT | IL1B secr inh | uPA surface inh
CCOc1cc2c(cc1OCC)C(c1ccc(F)cc1)NCC2 (centres undefined) | 6% | -13% | 13% | ? | -24 | 19%
CC(=O)Nc1ccc(C(=O)N2CCOCC2c2cc(C(=O)NCc3ccccc3)no2)cc1 (centres undefined) | 18% | -5% | 28% | -14% | 18 | /
CCN(C[C@H]1N[C@@](CC)(C(=O)OC)[C@H]2C(=O)N(Cc3ccccc3)C(=O)[C@@H]12)S(=O)(=O)c1ccc(-c2ccccc2)cc1 | 2% | ? | 5% | ? | 0 | -6%
Cc1ccc(C)c(N2CCN(c3nc4ccccc4c4nc(CCn5nc(C)cc5C)nn34)CC2)c1 | / | -24% | / | -1% | / | /
Cc1ccc2nc(NC(=O)C3CCCN(S(=O)(=O)c4cccc5nsnc45)C3)sc2c1 (centres undefined) | -8% | ? | -1% | 18µM* | -2 | -7%
O=C(CN1c2cccc3cccc(c23)S1(=O)=O)Nc1ccc(F)c(F)c1F | -15% | ? | -23% | ? | -14 | 7%
Cc1ccc2c(c1)N(C(=O)N1CCC(C(=O)NCc3cccc(Br)c3)CC1)CCO2 | / | ? | / | 21µM* | / | /
CCCCCC(=O)N1C[C@H](O)[C@@H](n2cc(C3CC3)nn2)C[C@@H]1c1ccc(C)cc1 | -2% | ? | -2% | ? | -10 | /
O=c1[nH]c(CSc2nc3ccccc3[nH]2)nc2c1cnn2-c1ccccc1 | ? | 26µM* | 23µM* | 21µM* | -67* | -3%
COc1ccc(Cn2c(-c3ccco3)nc3oc4ccccc4c(=O)c3c2=O)cc1 | 18% | -12% | 14% | -13% | ? | -3%
COc1ccc(NC(=O)c2c(C)oc3ccc(O)c(CN4CCOCC4)c23)cc1 | / | -21% | / | 3% | / | /
O=S(=O)(Nc1ccc(-n2cnnn2)cc1)c1ccccc1F | 1% | -21% | -3% | -1% | 10 | 3%
CCN1CCc2nc3sc(C(=O)Nc4cccnc4Cl)c(N)c3cc2C1 | -2% | ? | 4% | ? | ? | 15%
Cn1nc(C2CC2)cc1NC(=O)C1(C)CCN1C(=O)Cc1ccc(-c2ccccc2)cc1 (centres undefined) | -17% | 21µM* | -15% | 21µM* | -23 | /
COc1ccc(NC(=O)Cc2ccsc2)cc1S(=O)(=O)N1CCOCC1 | 7% | -8% | 12% | -16% | -9 | -4%
CNCCC=C1c2ccccc2C=Cc2ccccc21 | 15µM* | 16µM* | 21µM* | 13µM* | -51* | ?
Nc1ccccc1/C=C/c1ccnc2ccccc12 | / | 5µM* | / | 3.2µM* | / | /
O=C(NC1CC1)C1=NOC(CNc2ncc(C(F)(F)F)cc2Cl)C1 (centres undefined) | -4% | 0% | 0% | -12% | -22 | 1%
CSCC[C@@H](CO)NC(=O)[C@H]1O[C@@H](n2ccc(N)nc2=O)[C@H](O)[C@@H]1O | 20% | 0% | 28% | 18% | 8 | /
Clc1cccc(Cl)c1CNc1ccc(N2CCCC2)cc1 | -27% | 6.5µM* | ? | 16µM* | ? | -3%
COc1ccccc1OCCn1c(=S)[nH]c2ccccc21 | ? | 18µM* | -27% | ? | 11 | -4%
NS(=O)(=O)c1ccc(N2N=C(c3ccccc3)CC2c2ccccc2)cc1 (centres undefined) | ? | ? | ? | ? | -52* | 0%
CCOC1=CC2=C(C(=O)C(Cl)=CC2=O)[C@@H]2CN(S(=O)(=O)c3ccc(C)cc3)[C@@H](c3ccccc3)[C@H]12 | ? | 1.2µM* | ? | 1.8µM* | 0 | /
COc1ccc(Cl)cc1NC(=O)CCc1c(C)nc2c(c1C)c(=O)n(C)c(=O)n2C | / | 2% | / | -13% | / | /
CN(CCOc1ccccc1)CC(=O)Nc1cc([N+](=O)[O-])ccc1Cl | -9% | -2% | -4% | ? | -28 | -8%
SMILES | HT1080 IDH1KD tx | TDP1 cell CPT | HT1080NT lethal | DT40 TDP1 no CPT | IL1B secr inh | uPA surface inh
CCN1C(=O)c2ccccc2S(=O)c2ccc(C(=O)N3CCN(c4cccc(Cl)c4)CC3)cc21 (centres undefined) | / | ? | / | 18µM* | / | /
CCOCCCn1c(SCc2ccccc2)nnc1-c1ccncc1 | 17% | 7% | 16% | -15% | -3 | 0%
CCOC(=O)C1(Cc2cccc(Cl)c2)CCCN(C(=O)c2cc(CC)on2)C1 (centres undefined) | 3% | ? | 4% | 16µM* | i | 1%
O=C(c1ccccc1Cl)n1nc(-c2ccco2)nc1NCc1cccs1 | / | ? | / | -19% | / | /
Cc1ccc(-c2nn(-c3cccc([N+](=O)[O-])c3)c3c2cnc2ccc(F)cc23)cc1 | / | 10% | / | 10% | / | /
COc1cc(OC)c(C2SCCN2S(=O)(=O)c2ccc(F)cc2)cc1OC (centres undefined) | 11% | 13µM* | 2% | 15µM* | 21 | -4%
COc1ccc2[nH]c(=O)c(-c3nnn(-c4ccccc4)n3)cc2c1 | 10% | ? | 9% | ? | ? | 3%
COc1ccc(NC(=O)c2ccc3c(c2)CCN3S(=O)(=O)c2ccccc2)c(OC)c1 | 4% | ? | 0% | ? | -17 | 5%
COc1ccccc1NC(=O)C1CCCN(c2nc(C)cc(C)n2)C1 (centres undefined) | 0% | 3% | 9% | 0% | 14 | 1%
O=C(O)CCCn1cc(NC(=O)c2cccc(F)c2)cn1 | 4% | 2% | 1% | 4% | 5 | 1%
CC(=O)c1c(O)c(C)c(O)c2c1OC1=Cc3c(c(C)nn3C)C(=O)C12C (centres undefined) | -2% | 16µM* | 7% | 29µM* | 10 | /
O=C(c1cccc(S(=O)(=O)N2CCCC2)c1)N1CCCC(C(F)(F)F)C1 (centres undefined) | 8% | -21% | 14% | -17% | 3 | -2%
S=C(Nc1cccc(Cl)c1)N(CCCN1CCCC1)Cc1cccn1Cc1ccc(Cl)cc1 | 18µM* | ? | 16µM* | 18µM* | -101* | 4%
COCc1c(C(=O)OC)nnn1-c1ccc(C(F)(F)F)cc1[N+](=O)[O-] | 16% | 18µM* | 18% | -10% | -72* | 1%
COc1ccc(OC)c(C(c2nnnn2Cc2ccccc2)N2CCN(C3CCCCC3)CC2)c1 (centres undefined) | -3% | 18µM* | -5% | ? | -30 | -4%
CCOC(=O)c1c(Nc2ccc(F)cc2)nnc(-c2ccccc2)c1-c1ccccc1 | / | 23µM* | / | 18µM* | / | /
COc1cc2c(cc1OC)C(SC)=NC(C)(C)C2 | ? | ? | ? | ? | -102* | ?
O=C(Nc1ccc2c(c1)N(C1CCCC1)C(=O)c1ccccc1S2)c1ccc(F)cc1 | / | 23µM* | / | ? | / | /
